From PubChem BioAssay AID652192 (Johns Hopkins Ion Channel Center, 2013)
Measured potencies and affinities stand elsewhere.

Biological target: Potassium voltage-gated channel subfamily KQT member 2 (Rattus norvegicus) (UniProt O88943)
Assay: block of rat KCNQ2 potassium channel – cell-based, FluxOR thallium flux, concentration-response, selectivity assay for TASK1 inhibitor project, SAR follow-up (AID 652192)
Settings: KCNQ2 cell line, FluxOR thallium flux fluorescence; series mostly up to 30 µM; flux ratio, lower = inhibition: at the top concentration;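 active means peak inhibition of the KCNQ2 potassium channel over 30% at some tested dose, with a fitted dose response curve; inactive means no inhibition at any dose, or no curve fitted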

Potassium voltage-gated channel subfamily KQT member 2 (Rattus norvegicus), sequence (O88943 whole entry, looked up): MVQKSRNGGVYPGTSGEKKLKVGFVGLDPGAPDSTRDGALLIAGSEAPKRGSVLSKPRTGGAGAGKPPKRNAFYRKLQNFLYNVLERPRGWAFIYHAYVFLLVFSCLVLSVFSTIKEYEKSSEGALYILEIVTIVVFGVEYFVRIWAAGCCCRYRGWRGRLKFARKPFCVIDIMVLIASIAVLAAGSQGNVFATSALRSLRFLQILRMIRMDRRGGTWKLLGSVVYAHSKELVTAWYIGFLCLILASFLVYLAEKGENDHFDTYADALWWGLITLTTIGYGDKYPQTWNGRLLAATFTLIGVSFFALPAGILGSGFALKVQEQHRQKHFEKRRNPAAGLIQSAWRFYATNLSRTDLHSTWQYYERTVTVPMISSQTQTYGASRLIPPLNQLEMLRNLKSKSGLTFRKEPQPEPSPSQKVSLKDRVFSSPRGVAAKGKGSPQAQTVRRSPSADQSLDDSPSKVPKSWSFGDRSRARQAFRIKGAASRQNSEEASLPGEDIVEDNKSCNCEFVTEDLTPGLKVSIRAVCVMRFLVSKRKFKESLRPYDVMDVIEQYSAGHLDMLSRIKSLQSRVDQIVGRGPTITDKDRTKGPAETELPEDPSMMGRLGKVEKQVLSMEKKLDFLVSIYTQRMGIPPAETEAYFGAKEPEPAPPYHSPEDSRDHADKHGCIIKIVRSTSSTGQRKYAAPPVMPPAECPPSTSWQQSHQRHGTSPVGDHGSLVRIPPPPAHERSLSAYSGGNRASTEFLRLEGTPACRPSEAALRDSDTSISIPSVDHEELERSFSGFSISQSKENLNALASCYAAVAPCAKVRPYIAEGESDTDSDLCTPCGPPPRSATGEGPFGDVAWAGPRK

Flux ratio, lower = inhibition, inactive:
Cc1cccc(C(=O)Nc2cccc(NC(=O)c3cccc(C(F)(F)F)c3)c2)c1 0.155
CN(C)c1ccc(C(=O)Nc2cccc(NC(=O)c3ccccc3)c2)cc1 0.189
Cc1ccc(C(=O)Nc2cccc(NC(=O)c3ccccc3)c2)cc1 0.143
COc1cccc(C(=O)Nc2cccc(NC(=O)c3cccc(C)c3)c2)c1 0.169
Cc1cccc(C(=O)Nc2cccc(NC(=O)c3cccc(F)c3)c2)c1 0.405
O=C(Nc1cccc(NC(=O)c2ccc(Cl)cc2)c1)c1ccccc1 0.153
O=C(Nc1cccc(NC(=O)c2ccccn2)c1)c1ccccc1 0.202
O=C(Nc1cccc(NC(=O)c2cccc(F)c2)c1)c1ccccc1 0.2
Cc1cccc(C(=O)Nc2cccc(NC(=O)c3ccccc3OCC(C)C)c2)c1 0.148
CCOc1ccccc1C(=O)Nc1cccc(NC(=O)C2CCCC2)c1 0.144
CC(C)Oc1ccccc1C(=O)Nc1cccc(NC(=O)c2ccccc2OC(F)(F)F)c1 0.188
CCOc1ccccc1C(=O)Nc1cccc(NC(=O)c2ccccc2C(F)(F)F)c1 0.177
COc1ccccc1NC(=O)c1cccc(NC(=O)C2CCCC2)c1 0.19
COc1ccc(C(=O)Nc2cccc(NC(=O)c3ccccc3)c2)cc1 0.151
CCOc1ccccc1NC(=O)c1cccc(NC(=O)c2cccc(OC)c2)c1 0.172
CC(C)c1ccccc1C(=O)Nc1cccc(NC(=O)c2ccccc2OC(F)(F)F)c1 0.173
CCOc1cccc(NC(=O)c2cccc(NC(=O)C3CCCC3)c2)c1 0.125
CCCC(=O)C1CCN(c2ncnc3c2CN(C(=O)c2ccc(-c4ccccc4)cc2)CC3)CC1 0.204
Cc1cccc(C(=O)Nc2cccc(NC(=O)c3ccccc3C(C)C)c2)c1 0.166
CCOc1ccccc1NC(=O)c1cccc(NC(=O)C2CCCCC2)c1 0.19
O=C(Nc1cccc(NC(=O)c2ccncc2)c1)c1ccccc1 0.191
CCOc1ccccc1NC(=O)c1cccc(C(=O)NC2CCCC2)c1 0.179
Cc1cccc(C(=O)Nc2cccc(NC(=O)c3ccccc3Cl)c2)c1 0.173
O=C(Nc1cccc(NC(=O)C2CCCCC2)c1)c1ccccc1 0.215
COc1ccccc1C(=O)Nc1cccc(NC(=O)c2ccccc2C)c1 0.166
CCOc1ccccc1NC(=O)c1cccc(NC(=O)CC2CCCCC2)c1 0.163
CCOc1ccccc1NC(=O)c1cccc(NC(=O)CC2CCCC2)c1 0.159
CCOc1ccccc1NC(=O)c1cccc(NC(=O)c2ccccc2OC)c1 0.179
O=C(Nc1ccccc1Cl)c1cccc(NC(=O)C2CCCC2)c1 0.161
Cc1cccc(S(=O)(=O)Nc2cccc(NC(=O)c3ccccc3)c2)c1 0.195
Cc1cccc(C(=O)Nc2cccc(NC(=O)c3ccco3)c2)c1 0.192
COc1ccccc1C(=O)Nc1cc(NC(=O)c2cccc(C)c2)ccc1F 0.461
